The supplement of paper PMC13380429
Counter-ions that a name gives are not always drawn.

Legend:
[1] = tested on: Vero E6 infected with SARS-CoV-2; test: morphology score (similarity to uninfected cells); higher = more like uninfected cells; conditions: 24 h
[2] = tested on: Vero E6 infected with SARS-CoV-2; test: SARS-CoV-2 infection rate relative to infected DMSO; higher = more infection, active = 60 or less; conditions: 24 h

Structure (SMILES): Cn1c(=O)cc(N2CCC[C@@H](N)C2)n(Cc2cc(F)ccc2C#N)c1=O [trelagliptin] (10 µM)
- morphology score [1]: 0.194
- SARS-CoV-2 infection rate [2]: 99% (inactive)

Structure (SMILES): O=c1[nH]c2ccccc2n1C1CCN(CCCC(c2ccc(F)cc2)c2ccc(F)cc2)CC1 [pimozide] (10 µM)
- morphology score [1]: 0.48
- SARS-CoV-2 infection rate [2]: 66.5% (inactive)

Structure (SMILES): CCC(CC)CC1(C(=O)Nc2ccccc2SC(=O)C(C)C)CCCCC1 [dalcetrapib] (10 µM)
- morphology score [1]: 0.152
- SARS-CoV-2 infection rate [2]: 111% (inactive)

Structure (SMILES): CC[C@@H]1/C=C(\C)C[C@H](C)C[C@H](OC)[C@H]2O[C@@](O)(C(=O)C(=O)N3CCCC[C@H]3C(=O)O[C@H](/C(C)=C/[C@@H]3CC[C@@H](O)[C@H](OC)C3)[C@H](C)[C@@H](O)CC1=O)[C@H](C)C[C@@H]2OC [ascomycin] (10 µM)
- morphology score [1]: 0.0662
- SARS-CoV-2 infection rate [2]: 100% (inactive)

Structure (SMILES): CCCCCCCCCCCCCCCCCCCCCCO [docosanol] (10 µM)
- morphology score [1]: 0.0474
- SARS-CoV-2 infection rate [2]: 102% (inactive)

Structure (SMILES): O=C(/C=C/c1ccc2ccccc2n1)c1ccncc1 (0.833333 µM)
- morphology score [1]: 0.0453
- SARS-CoV-2 infection rate [2]: 104% (inactive)

Structure (SMILES): CNC(=O)Oc1ccccc1OC(C)C [propoxur] (10 µM)
- morphology score [1]: -0.276
- SARS-CoV-2 infection rate [2]: 118% (inactive)

Structure (SMILES): COc1ccc(Nc2nccc(NCCO)n2)cc1 [cardiogenol-C] (10 µM)
- morphology score [1]: 0.0849
- SARS-CoV-2 infection rate [2]: 100% (inactive)

Structure (SMILES): CC(O)COC[C@H]1O[C@@H]2O[C@H]3[C@H](O)[C@@H](O)[C@@H](O[C@H]4[C@H](O)[C@@H](O)[C@@H](O[C@H]5[C@H](O)[C@@H](O)[C@@H](O[C@H]6[C@H](O)[C@@H](O)[C@@H](O[C@H]7[C@H](O)[C@@H](O)[C@@H](O[C@H]8[C@H](O)[C@@H](O)[C@@H](O[C@H]1[C@H](O)[C@H]2O)O[C@@H]8COCC(C)O)O[C@@H]7COCC(C)O)O[C@@H]6COCC(C)O)O[C@@H]5COCC(C)O)O[C@@H]4COCC(C)O)O[C@@H]3COCC(C)O (stereo partly drawn) [hydroxypropyl-beta-cyclodextrin] (10 µM)
- morphology score [1]: 0.254
- SARS-CoV-2 infection rate [2]: 99% (inactive)

Structure (SMILES): CCOC(N)=O [urethane] (10 µM)
- morphology score [1]: -0.0716
- SARS-CoV-2 infection rate [2]: 106% (inactive)

Structure (SMILES): CC(C)c1nnc(-c2ccc(-c3ccccc3)nc2)n1-c1cccc2nonc12 (10 µM)
- morphology score [1]: -0.103
- SARS-CoV-2 infection rate [2]: 103% (inactive)

Structure (SMILES): NC(=O)C[S+]([O-])C(c1ccccc1)c1ccccc1 (centres undefined) (10 µM)
- morphology score [1]: 0.113
- SARS-CoV-2 infection rate [2]: 106% (inactive)

Structure (SMILES): COc1cc(C(=S)N2CCOCC2)ccc1O [vanitiolide] (10 µM)
- morphology score [1]: 0.152
- SARS-CoV-2 infection rate [2]: 102% (inactive)

Structure (SMILES): O=C(NCCNCC(O)COc1ccc(O)cc1)N1CCOCC1 (centres undefined) [xamoterol] (10 µM)
- morphology score [1]: 0.0295
- SARS-CoV-2 infection rate [2]: 110% (inactive)

Structure (SMILES): NC1=NC(=O)N([C@H]2C[C@H](O)[C@@H](CO)O2)CN1 (10 µM)
- morphology score [1]: 0.0264
- SARS-CoV-2 infection rate [2]: 106% (inactive)

Structure (SMILES): O=C1C(=Cc2cccnc2)C(=O)c2ccccc21 (10 µM)
- morphology score [1]: 0.19
- SARS-CoV-2 infection rate [2]: 99% (inactive)

Structure (SMILES): CO/N=C(\C(=O)N[C@@H]1C(=O)N2C(C(=O)O)=C(Cn3ccc(=N)n3CCO)CS[C@H]12)c1csc(N)n1 [Cefoselis sulfate] (10 µM)
- morphology score [1]: 0.115
- SARS-CoV-2 infection rate [2]: 101% (inactive)

Structure (SMILES): CCN(CC)C(=O)N[C@H]1C=C2c3cccc4[nH]cc(c34)C[C@H]2N(C)C1 [lisuride] (10 µM)
- morphology score [1]: -0.111
- SARS-CoV-2 infection rate [2]: 110% (inactive)

Structure (SMILES): CCCC(C)C1(CC)C(=O)NC(=O)NC1=O (centres undefined) [pentobarbital] (10 µM)
- morphology score [1]: 0.0334
- SARS-CoV-2 infection rate [2]: 100% (inactive)

Structure (SMILES): CC(=O)OCC(=O)[C@H]1CC[C@H]2[C@@H]3CCC4=CC(=O)CC[C@]4(C)[C@H]3CC[C@]12C [deoxycorticosterone-acetate] (10 µM)
- morphology score [1]: -0.0375
- SARS-CoV-2 infection rate [2]: 102% (inactive)

Structure (SMILES): C#CC1(OCC(O)CN2CCN(c3cccc(C(F)(F)F)c3)CC2)CCCCC1 (centres undefined) [terciprazine] (10 µM)
- morphology score [1]: 0.107
- SARS-CoV-2 infection rate [2]: 104% (inactive)

Structure (SMILES): Sc1ncnc2nc[nH]c12 [mercaptopurine] (0.833333 µM)
- morphology score [1]: 0.0241
- SARS-CoV-2 infection rate [2]: 108% (inactive)

Structure (SMILES): O=[N+]([O-])O[C@H]1CO[C@H]2[C@@H]1OC[C@H]2O[N+](=O)[O-] [isosorbide-dinitrate] (10 µM)
- morphology score [1]: 0.0765
- SARS-CoV-2 infection rate [2]: 112% (inactive)

Structure (SMILES): C#CC[C@H](c1nc2cc(Cl)ccc2c(=O)n1Nc1ccccc1)N(CCCN)C(=O)c1cccc(Cl)c1F (0.833333 µM)
- morphology score [1]: -0.0173
- SARS-CoV-2 infection rate [2]: 112% (inactive)

Structure (SMILES): O=C(/C=C/c1ccc2ccc(C(F)(F)F)cc2n1)c1ccncc1 (10 µM)
- morphology score [1]: 0.389
- SARS-CoV-2 infection rate [2]: 63.5% (inactive)

Structure (SMILES): CC(=O)N[C@@H](CS)C(=O)O [acetylcysteine] (10 µM)
- morphology score [1]: 0.183
- SARS-CoV-2 infection rate [2]: 95.5% (inactive)

Structure (SMILES): O=C(c1cccc(Cl)c1F)N1CCN(Cc2cccc(Nc3nccs3)n2)CC1 (0.833333 µM)
- morphology score [1]: 0.202
- SARS-CoV-2 infection rate [2]: 107% (inactive)
